According to the supplement of paper PMC7556523:
A number with no mark means an inactive call.

Experiments:
[1] = test system: Sporothrix brasiliensis CBS 133006; assay: growth inhibition relative to untreated control; higher = more growth inhibition (more antifungal activity), active = 80 or more; extreme values may be limits of the assay; conditions: 1 µM; 48 h
Outline: (§1)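 Before testing, the reference isolates were kept in brain heart infusion broth with 2% glucose at 36°C for 7 days to give yeast-form cells. These cells, at 1 x 10^5 CFU/ml, received library compounds at a final 1 μM and were held 48 h at 35°C in 5% CO2. Growth was checked by eye under an inverted light microscope and quantified spectrophotometrically in quadruplicate, and the value is percent growth inhibition versus untreated cells.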

[2] = test system: Sporothrix schenckii ATCC 32286; assay: as above; conditions: 1 µM; 48 h
Outline: as §1

CS(=O)(=O)c1cccc(-c2cnc3[nH]cc(-c4ccc(CCC(=O)O)cc4)c3c2)c1
growth inhibition [1]: 4.25%
growth inhibition [2]: 0%

O=C(N[C@H](Cc1ccccc1)C(=O)Nc1ccccc1N1CCOCC1)c1cccs1
growth inhibition [1]: 7%
growth inhibition [2]: 7.25%

Cc1ccc(-c2cc(C(=O)Nc3cccnc3)c3cc(Br)ccc3n2)cc1
growth inhibition [1]: 25.2%
growth inhibition [2]: 0%

COc1cccc(NC(=O)c2c(NC(=O)c3cccnc3)sc3c2CCC3)c1
growth inhibition [1]: 15.8%
growth inhibition [2]: 13.8%

CC(C)(C)OC(=O)N1CCN(c2cc(-c3ccc(Oc4ccccc4)cc3)n[nH]2)CC1
growth inhibition [1]: 10.5%
growth inhibition [2]: 0%

CNc1snc(C)c1C(=O)NCCOc1ccc(OC)cc1
growth inhibition [1]: 12.2%
growth inhibition [2]: 7.5%

Cc1ccc2[nH]c(C3CCCNC3)c(-c3ccncc3)c2c1 (stereo not given)
growth inhibition [1]: 19%
growth inhibition [2]: 7.75%

O=C(c1[nH]nc2c1CCCC2)N1CCN(Cc2ccc3c(c2)OCO3)CC1
growth inhibition [1]: 9.75%
growth inhibition [2]: 16.2%

NCC(c1cccs1)S(=O)(=O)c1ccccc1 (stereo not given)
growth inhibition [1]: 24.2%
growth inhibition [2]: 0%

FC(F)(F)c1cccc(-c2nc3c(NCc4ccncc4)nccc3[nH]2)c1
growth inhibition [1]: 38%
growth inhibition [2]: 4%

CCn1cnc2c(Nc3cc(F)cc(F)c3)nc(C#N)nc21
growth inhibition [1]: 13%
growth inhibition [2]: 3.75%

O=C(NC1CC1)c1ccc(N2CCC(Cc3ccccc3)CC2)nc1
growth inhibition [1]: 6.5%
growth inhibition [2]: 19.8%

CCOc1ccc2cc(-c3nn(C(C)(C)C)c(N)c3C(N)=O)cnc2c1
growth inhibition [1]: 0%
growth inhibition [2]: 2.5%

COc1ccc(Cl)cc1NC(=O)CN(C)C(=O)c1cnn(-c2ccccc2)n1
growth inhibition [1]: 14.5%
growth inhibition [2]: 15.2%

O=C(Nc1nnc(S)s1)c1cc(Br)ccc1Cl
growth inhibition [1]: 6.75%
growth inhibition [2]: 4%

CCOc1ccc2cc(-c3nn(CC4CCN(C)CC4)c4ncnc(N)c34)ccc2c1
growth inhibition [1]: 1.75%
growth inhibition [2]: 15.8%

CC(C)(C(=O)Nc1ccc(F)cc1)n1cc(-c2ccccc2F)cn1
growth inhibition [1]: 0%
growth inhibition [2]: 11%

CCOc1ccc(OCC(=O)Nc2cc(C)cc(C)c2)cc1
growth inhibition [1]: 12.2%
growth inhibition [2]: 18%

O=C(Nc1ccc(F)c(-c2nc3cc(-c4ccccc4)cnc3[nH]2)c1)N1CCCC1
growth inhibition [1]: 12.5%
growth inhibition [2]: 7.75%

O=C(Nc1cccc(Cl)c1)c1cnc(N2CCN(c3ccncc3)CC2)c(Cl)c1
growth inhibition [1]: 0.75%
growth inhibition [2]: 1.5%

Cc1ccc2oc(-c3cc(NC(=O)Cc4ccccc4)ccc3Cl)nc2c1
growth inhibition [1]: 14.5%
growth inhibition [2]: 11.2%

CCCn1nnc(NC(=O)COc2ccc(C3CCCCC3)cc2)n1
growth inhibition [1]: 13.2%
growth inhibition [2]: 0.5%

Cc1cc(NC(=O)c2ccc(Oc3ccc(Cl)cc3O)o2)no1
growth inhibition [1]: 18.8%
growth inhibition [2]: 2.75%

CC(Oc1ccccc1)C(=O)Nc1nc(-c2ccccn2)cs1 (stereo not given)
growth inhibition [1]: 18%
growth inhibition [2]: 0%

O=C(Nc1cccnc1)c1c(O)c2cccc3c2n(c1=O)CC3
growth inhibition [1]: 19.5%
growth inhibition [2]: 11.2%

CCc1cc(=O)n(C)c(SC(C)C(=O)Nc2ccc(F)cc2)n1 (stereo not given)
growth inhibition [1]: 9.25%
growth inhibition [2]: 13.5%

COc1ccc(C2(C(=O)Nc3ccc(Br)cc3)CCCC2)cc1
growth inhibition [1]: 59.8%
growth inhibition [2]: 13%

CCC(NC(=O)c1ccccc1NC(=O)c1ccc(C)cc1)C(=O)OC (stereo not given)
growth inhibition [1]: 10%
growth inhibition [2]: 5.75%

CCOc1ccc(-c2nc(CNCCc3ccc(F)cc3)cs2)cc1
growth inhibition [1]: 3.75%
growth inhibition [2]: 15.5%

Cc1cc2nc(NC(=O)C(C)(C)C)nc(Cl)c2n1Cc1ccc(Cl)cc1
growth inhibition [1]: 14.8%
growth inhibition [2]: 2.5%

CC(C)=CCC/C(C)=C/CNCCNC1C2CC3CC(C2)CC1C3 (stereo not given)
growth inhibition [1]: 44.2%
growth inhibition [2]: 22.2%

NCCN(C(=O)c1ccc(Cl)cc1Cl)c1ccc(OCc2ccc(Cl)cc2)cc1
growth inhibition [1]: 9.75%
growth inhibition [2]: 7%

O=C(NCCc1c[nH]c2ccccc12)c1cc2ccccc2oc1=O
growth inhibition [1]: 17.8%
growth inhibition [2]: 4.5%

COc1cc(NC(C)CCCN)c2ncccc2c1 (stereo not given)
growth inhibition [1]: 1%
growth inhibition [2]: 4.25%

CCc1nc2ccc(Cl)cn2c1C(=O)NCc1ccc(N2CCC(c3ccc(OC(F)(F)F)cc3)CC2)cc1
growth inhibition [1]: 10.2%
growth inhibition [2]: 2.25%
